# Results filed as inconclusive are left out. Values without a mark were called inactive. The call rests on the fitted dose curve; in most records, active means well fitted cell-killing curve with a large enough effect; inconclusive means small, poorly fitted or top-dose-only effect, or effect the other way; inactive means flat fitted curve, though single readings scatter. Where a SMILES comes first, the peptide text is derived from it. The star is where a group is joined. βNA = c1ccc2cc(N*)ccc2c1; Cbz = O=C(OCc1ccccc1)*
# Test system: OV90
# Assay: Primary qHTS to identify gynecologic anti-cancer compounds using libraries of approved drugs and bioactive compounds (AID 1345084); further: nearly all actives have a fitted effect of over 55% in size
# Details: Gynecologic cancer cell panel viability, ATPlite luminescence, 48 h; series mostly up to 57.5 µM; activity change, negative = cytotoxicity: at the top concentration
# In short: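 Luminescence from the ATPlite ATP-monitoring reagent indicates viable cell number; lower signal means cytotoxicity. Cells received compound 16 h after seeding and were exposed for 48 h across five concentrations.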
# On the % scale 0 is the no-effect control and ±100 the full control effect.
row,Structure (SMILES),"activity change, negative = cytotoxicity"
1,C/C(=C\CCC1(C)C2CC3C(C2)C31C)C(=O)O (centres undefined),-1.42%
2,CCCC1=CC2=C(CO1)C(=O)C(C)(O)C(OC(=O)c1c(C)cc(OC)cc1O)C2 (centres undefined),-2.39% [at 25.3 µM]
3,COc1cnc(-n2cnc(C)n2)c2[nH]cc(C(=O)C(=O)N3CCN(C(=O)c4ccccc4)CC3)c12,5.02%
4,CCCC/C=C\CCCCCc1cc(=O)c2ccccc2n1C,-13.2% [at 38.5 µM]
5,CCN1CCN(C(=O)N[C@@H](C(=O)N[C@@H]2C(=O)N3[C@@H]2SC(C)(C)[C@@H]3C(=O)O)c2ccccc2)C(=O)C1=O,7.1%
6,C[C@@H]1O[C@@H](O[C@@H]2[C@@H](O)[C@H](O[C@H]3[C@H](O[C@H]4CC[C@@]5(C)C(CC[C@]6(C)C5CC=C5[C@@H]7CC(C)(C)CC[C@]7(C(=O)O[C@@H]7O[C@H](CO)[C@@H](O)[C@H](O)[C@H]7O)CC[C@]56C)C4(C)C)O[C@H](C(=O)O)[C@@H](O)[C@@H]3O)OC[C@H]2O)[C@H](O)[C@H](O)[C@H]1O (some centres undefined),0.961% [at 11.6 µM]
7,COC(=O)C1=COC(O[C@@H]2O[C@H](CO)[C@@H](O)[C@H](O)[C@H]2O)/C(=C\COC(=O)/C=C/c2ccccc2)C1CC(=O)OCCc1ccc(O)cc1 (some centres undefined),1.17% [at 25.3 µM]
8,C=CC(C)(O)CC/C=C(\C)C1CC=C(C)C(=O)O1 (centres undefined),-4.46%
9,COc1cc(/C=C/C(=O)OC[C@H]2O[C@@H](OC3CC(C)=C(C(=O)O)C(C)(C)C3)[C@H](O)[C@@H](O)[C@@H]2O)cc(OC)c1O (some centres undefined),1.53% [at 25.3 µM]
10,CC1(C)C[C@H](O)C[C@@]2(C)[C@H]1[C@H](O)C=C1COC(=O)[C@@]12O,-10.7%
11,O=C(O)Cc1cn([C@@H]2O[C@H](CO)[C@@H](O)[C@H](O)[C@H]2O[C@@H]2O[C@H](CO)[C@@H](O)[C@H](O)[C@H]2O)c2ccccc12,4.01% [at 25.3 µM]
12,C=C1CC[C@@]2(OC1)O[C@H]1CC3[C@@H]4CC=C5C[C@@H](O)C[C@@H](O[C@@H]6OC[C@H](O)[C@H](O)[C@H]6O[C@@H]6O[C@@H](C)[C@H](O)[C@@H](O)[C@H]6O)[C@]5(C)C4CC[C@]3(C)[C@H]1[C@@H]2C (some centres undefined),-8.31% [at 25.3 µM]
13,CC(C)CC(NC(=O)OCc1ccccc1)C(=O)NC(CC(C)C)C(=O)NC(CCC(=O)O)C(=O)Nc1ccc2ccccc2c1 (stereo not drawn) (Cbz-Leu-Leu-Glu-βNA; configuration not given here),-1.34%
14,OC[C@@]1(O)CO[C@H](OC[C@H]2O[C@@H](OC(CCCCc3ccc(O)cc3)CCc3ccc(O)cc3)[C@H](O)[C@@H](O)[C@@H]2O)[C@@H]1O (some centres undefined),14.5% [at 25.3 µM]
15,Nc1ccc(-n2nc(C(F)(F)F)cc2C(F)(F)F)cc1,-0.638%
16,C/C(=C\C(=O)C[C@@]12C(=O)O[C@]3(C)CC[C@H]1C[C@H]23)C(N)=O,-8.68%
17,Nc1ncnc2c1C(=O)N(c1ccc(C3CCC(CC(=O)O)CC3)cc1)CCO2 (centres undefined),-0.233%
18,COC1OC(=O)C2=C1C1(C)CCCC(C)(C)C1CC2O (centres undefined),7.38%
19,C=C(CC/C=C(\C)C(=O)O)C1(O)CC=C(C)CC1 (centres undefined),-5.02%
20,CC(C)Oc1ccc(-c2nc(-c3cccc4c3CCC4NCCC(=O)O)no2)cc1C#N (centres undefined),-5.94%

row,Structure (SMILES),"activity change, negative = cytotoxicity"
1,C=C1CC[C@@]2(OC1)O[C@H]1CC3[C@@H]4CC=C5C[C@H](O[C@H]6OC[C@@H](O)C(O)[C@@H]6O[C@@H]6O[C@@H](C)[C@H](O)[C@@H](O[C@@H]7O[C@H](CO)[C@@H](O)[C@H](O)[C@H]7O)[C@H]6O)C[C@@H](O)[C@]5(C)C4CC[C@]3(C)[C@H]1[C@@H]2C (some centres undefined),6.02% [at 11.6 µM]
2,CC(C)c1cc2c(c(O)c1O)[C@@]13CCCC(C)(C)C1[C@@H](O)[C@@H]2OC3=O (some centres undefined),0.201% [at 38.5 µM]
3,COc1cccc(C)c1C(=O)O[C@@H]1C[C@H](O[C@H]2[C@H](O)C[C@H](O[C@@H]3CCC[C@H]4[C@H]3C=C[C@@H]3CCCC/C=C/[C@H]5C=C(C(=O)O)[C@@H](C)C[C@@]56OC(=O)C(=C6O)OC(=O)[C@@]34C)O[C@@H]2C)O[C@H](C)[C@H]1O,2.5% [at 11.6 µM]
4,CC(=O)OC1C(CO)OC(O[C@H]2[C@H](OC(=O)[C@]34CCC(C)(C)C[C@H]3C3=CCC5[C@@]6(C)CC[C@H](O[C@@H]7O[C@H](C(=O)O)[C@@H](O)[C@H](O[C@@H]8OC[C@@H](O)[C@H](O)[C@H]8O)[C@H]7O[C@@H]7O[C@H](CO)[C@H](O)[C@H](O)[C@H]7O)[C@@](C)(C=O)C6CC[C@@]5(C)[C@]3(C)C[C@H]4O)O[C@H](C)[C@H](OC3OC(C)C(OC4OCC(O)C(O)C4O)C(O)C3O)[C@@H]2O)C(O)C1O (some centres undefined),-0.616% [at 6.55 µM]
5,CC(C)=CCC/C(C)=C/CO[C@@H]1O[C@H](CO[C@@H]2O[C@@H](CO)[C@H](O)[C@H]2O)[C@@H](O)[C@H](O)[C@H]1O,8.77% [at 25.3 µM]
6,O=C(c1ccc(Cl)c([N+](=O)[O-])c1)N1CCN(c2ccccc2F)CC1,0.997%
7,COc1cc(O)c2c(c1Cl)CC(C)OC2=O (centres undefined),5.81%
8,CCCCNc1nc(N)c2[nH]c(=O)n(Cc3ccc(OCCN(C)C)nc3)c2n1,-6.64%
9,CC(O)C(=O)/C=C/C=C/C(=O)OC1C=C2COC(=O)C2(O)C2(C)CCCC(C)(C)C12 (centres undefined),-0.545% [at 25.3 µM]
10,CC1(C)CC[C@]2(C(=O)O)CC[C@]3(C)C(=CCC4[C@@]5(C)CC[C@H](O[C@@H]6O[C@H](C(=O)O)[C@@H](O)[C@H](O[C@@H]7O[C@H](CO)[C@H](O)[C@H](O)[C@H]7O)[C@H]6O[C@@H]6O[C@H](CO)[C@@H](O)[C@H](O)[C@H]6O)C(C)(C)C5CC[C@]43C)[C@@H]2C1 (some centres undefined),8.65% [at 6.55 µM]
11,CC(=O)OC(C)(C)/C=C/C(=O)[C@](C)(O)C1[C@H](O)C[C@@]2(C)[C@@H]3CC=C4[C@@H](C[C@H](O[C@@H]5O[C@H](CO)[C@@H](O)[C@H](O)[C@H]5O)C(=O)C4(C)C)[C@]3(C)C(=O)C[C@]12C (some centres undefined),1.94% [at 25.3 µM]
12,CC1=CC(=O)CC(C)(C)[C@@]1(O)/C=C/C(C)O[C@@H]1O[C@H](CO)[C@@H](O)[C@H](O)[C@H]1O (some centres undefined),-0.377% [at 25.3 µM]
13,CC(C)C1NC(=O)C(CC2(O)c3ccccc3N3C(=O)C(Cc4ccccc4)NC32)NC1=O (centres undefined),5.36% [at 25.3 µM]
14,OC[C@@]1(O)CO[C@H](OC[C@H]2O[C@@H](OC(CCCCc3ccc(O)cc3)CCc3ccc(O)cc3)[C@H](O[C@H]3OC[C@](O)(CO)[C@H]3O)[C@@H](O)[C@@H]2O)[C@@H]1O (some centres undefined),-1.08% [at 25.3 µM]
15,COC(=O)c1c(CC=C(C)C)c(OC2OC(CO)C(O)C(O)C2O)c2ccccc2c1OC1OC(CO)C(O)C(O)C1O (centres undefined),-7.6% [at 25.3 µM]
16,C[C@]1(O)CC[C@@H]2C(C(=O)O)=CO[C@@H](O[C@@H]3O[C@H](COC(=O)/C=C/c4ccc(O)c(O)c4)[C@@H](O)[C@H](O)[C@H]3O)[C@@H]21,-3.84% [at 25.3 µM]
17,CC(C)(O)C1CC=C(C(=O)OC[C@H]2O[C@@H](Oc3cc(C(=O)O)cc(O)c3O)[C@H](O)[C@@H](O)[C@@H]2O)CC1 (some centres undefined),2.09% [at 25.3 µM]
18,COc1cc2c(cc1O)CC(O)(CO)C(CO)C2c1ccc(OC2OC(CO)C(O)C(O)C2O)c(OC)c1 (centres undefined),-7.67% [at 25.3 µM]
19,O=C(O)CC/C=C\C[C@H]1CO[C@@H](c2ccccc2Cl)O[C@H]1c1ccccc1O,-14.6%

# — PubChem BioAssay (NCATS)
